An excerpt weighted towards active compounds, which were near 2.2% of everything screened.
EBV LMP1 NFkB: reduces LMP1-driven NF-kappaB luciferase signal. LMP1-induced NF-kappaB luciferase reporter cells, luminescence. inhibition, % at 12.5 µM. actives 0.69% (n = 350,000). AID 504558; in the data active = inhibition above about 41%; inconclusive = no clear call, values can overlap the other calls;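 also: 0% = neutral control wells and 100% = reference inhibitor control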
EWS-Fli inh: blocks EWS/Fli oncoprotein-driven transcription. actives 0.67% (n = 350,000). A673 NR0B1-luciferase reporter, viability-normalised. inhibition, % at 12.6 µM;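 active = mean inhibition of at least 50% after viability correction, with every replicate also passing that limit; inconclusive = mean reaches 50% but only one of two replicates passes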;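 also: firefly luciferase signal divided by Alamar Blue viability fluorescence both relative to DMSO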
MITF TRPM1 inh: inhibitors of MITF-driven TRPM1 promoter in melanoma cells | actives 0.83% (n = 330,000) | inhibition, % at 12.5 µM | SK-MEL-5 TRPM1 promoter luciferase, 24 h | AID 488899;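 active = mean inhibition across replicates of 60% or more, whatever share of single replicates reaches that level; inconclusive = some that reach 60%, reason not given; inactive = mean inhibition across replicates below 60%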
LGR2 antag: blocks bursicon-induced cAMP signaling via Drosophila LGR2. HEK293 LGR2, CRE-luciferase, bursicon-stimulated, 4 h. inhibition, % at 9.99 µM. actives 0.35% (n = 380,000). AID 720647;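 active = drop in luminescence signal, shown as inhibition above about 50% in the replicate tests, limit read from the data, passing the limit was not always enough; inconclusive = probably only some replicates passing the limit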;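 also: agonist challenge used bursicon conditioned medium at about half maximal strength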
PAX8 reporter: inhibitors of PAX8 transcriptional activity in RMG-I cells; RMG-I TPO-luciferase reporter, SteadyGlo, 24 h; inhibition, % at 12.6 µM; actives 1.2% (n = 360,000); AID 652154;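 active = mean replicate inhibition at least 60% with every replicate also reaching 60%; inconclusive = only one of the two criteria is met; inactive = mean below 60% and not all replicates reaching 60%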;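 also: luciferase light reporting Pax8 driven TPO promoter activity; plate controls were median of neutral control wells for no effect and mitoxantrone controls for full effect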
Shn3 inh set2: reduces Shn3 3'UTR luciferase signal in osteoblasts. Clone20 osteoblast Shn3 3'UTR firefly luciferase, 24 h. inhibition, % at 12.5 µM. actives 0.52% (n = 360,000);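 active = mean inhibition of at least 75% with every replicate also reaching 75%; inconclusive = mean inhibition at least 75% but some replicate below; inactive = mean inhibition below 75%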;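 also: 0% = median of neutral control wells and 100% = pilot-screen positive control compound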
DNA binder FP: DNA binding small molecules. shares compounds with EWS-Fli inh. salmon sperm DNA acridine orange fluorescence polarization. AC35, µM (titrated, usually from 68 µM), for the others: top-dose activity change, negative = DNA binding. actives 2% (n = 640);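 active = fitted curve reaches a 35% signal fall AC35 below twice the sample's top valid tested dose, actives reach about 48 µM in these data; inactive = the rest, including activity in the rising direction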;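 also: lower polarization ratio signals compound binding to DNA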
Active calls of the source: *; u = inconclusive; x = not tested or not shown.

SMILES	EBV LMP1 NFkB	EWS-Fli inh	MITF TRPM1 inh	LGR2 antag	PAX8 reporter	Shn3 inh set2	DNA binder FP
C[C@H]1CN([C@@H](C)CO)C(=O)c2cc(NS(=O)(=O)c3ccc(Cl)cc3)ccc2O[C@H]1CN(C)Cc1ccc(C(=O)Nc2ccccc2N)cc1	x	60.8*	x	-15.2	4.2	x	-11.8%
CCCCCCCN(c1ccccc1)[C@@H]1C[C@H]2CCCC(=O)N3CC[C@@H](C1)[C@@H]23	11.4	62.4*	13.3	52.2*	56.4	u	2.7%
CCN1/C(=C/c2cc[n+](CCCS(=O)(=O)[O-])c3ccccc23)Sc2ccccc21	9.6	-11.7	3.8	2.5	7.8	4.7	x
Cc1occc1-c1n[nH]c(=S)n1C	-11.9	75.2*	4.0	x	6.1	-4.4	-6.6%
O=C(NC1CCCC1)N1CCCCN2[C@@H](CO)[C@@H](c3ccc(/C=C/c4ccccc4)cc3)[C@@H]2C1	x	72.7*	x	26.2	103.9*	x	9.2%
CCCC#Cc1ccc2c(c1)O[C@@H](CN(C)C(=O)c1ccccn1)[C@H](C)CN([C@H](C)CO)S2(=O)=O	x	-8.4	x	7.6	x	x	x
CCOc1ccc(C(=O)NCC(=O)OCc2c(C)noc2C)cc1OCC	-2.9	-1.9	-8.4	-2.1	4.0	1.0	x
CO[C@@H]1CN(C)C(=O)c2ccc(NS(=O)(=O)c3cn(C)cn3)cc2OC[C@H](C)N(C)C[C@@H]1C	x	2.4	x	-2.2	1.2	x	x
C[C@@H]1CN([C@@H](C)CO)C(=O)c2cccc(NS(=O)(=O)c3ccc(Cl)cc3)c2O[C@@H]1CN(C)Cc1ccc(C(=O)Nc2ccccc2N)cc1	x	53.1*	x	16.3	x	x	-13.5%
CNc1ccccc1C(C)(C)c1cc(-c2cccc(Br)c2)no1	-6.0	22.2	33.3	2.7	27.2	86.5*	x
C[C@@H]1CCCCO[C@H](CN(C)Cc2ccc(C(F)(F)F)cc2)[C@H](C)CN([C@H](C)CO)C(=O)c2cc(NC(=O)CCCN(C)C)ccc2O1	x	66.6*	x	6.2	x	x	0.1%
C[C@H]1CN([C@@H](C)CO)S(=O)(=O)c2ccc(C#CC3CC3)cc2O[C@@H]1CN(C)Cc1ccc(F)cc1	x	17.8	x	15.1	x	x	x
CO[C@H]1CN(C)C(=O)c2ccc(NC(=O)Nc3ccccc3F)cc2OC[C@H](C)NC[C@H]1C	x	-4.1	x	11.2	x	x	x
CC(C)CC(NC(=O)c1cccs1)c1nnc(SCc2ccc(Cl)c(Cl)c2)n1C (configuration not stated)	7.0	76.3*	-0.2	9.7	14.2	5.5	-20.5%
COc1ccc(NC(=O)Nc2ccc3c(c2)C(=O)N([C@@H](C)CO)C[C@@H](C)[C@H](CN(C)Cc2ccc(C(F)(F)F)cc2)OCCCC[C@@H](C)O3)cc1	x	-0.2	x	4.7	64.2*	x	x
O=C(OCCN1C(=O)c2cccc3c(N4CCOCC4)ccc(c23)C1=O)c1ccc(Cl)cc1Cl	31.5	x	22.8	-7.5	8.2	21.9	x
CC(C)N1C/C(=C/c2ccsc2)C(=O)/C(=C/c2ccsc2)C1	-88.2	71.9*	100.8*	17.3	40.6	-53.1	-27.2%
CN(C(=O)COC(=O)c1cc(-c2ccccc2Cl)nc2ccccc12)C1CCS(=O)(=O)C1 (configuration not stated)	-1.5	84.5*	0.4	6.9	28.3	4.9	-2.4%
CCOc1ccc(OCc2ccc(C(=O)NN=Cc3ccc[nH]3)cc2)cc1	10.1	57.1*	x	7.8	34.3	82.0	-0.4%
COCC(=O)N1CCC2(CC1)CN(C(=O)COC)[C@@H](CO)c1c2c2ccc(OC)cc2n1C	x	-1.6	x	6.1	x	x	x
COc1ccc(CN(C)c2ncnc3sccc23)c(OC)c1OC	20.9	63.0*	24.7	-0.2	23.3	28.9	-6.7%
C[C@@H]1CN([C@@H](C)CO)S(=O)(=O)c2ccc(C#CCN(C)C)cc2O[C@@H]1CN(C)Cc1ccncc1	x	53.4*	x	3.7	-6.8	x	-7.3%
CN(C)[C@@H]1CCC[C@@H]1OC(=O)C(c1ccccc1)c1ccccc1	-0.9	87.3*	-7.4	7.3	-22.5	-0.3	-1.4%
CCN(CC)c1ccc(/C=N/Nc2ccc(C)cc2)c(O)c1	-17.8	-3.0	-12.3	x	15.1	7.4	x
Cc1nn(Cc2ccccc2Cl)c2sc(C(=O)Nc3ccccc3N3CCOCC3)cc12	4.3	50.2*	10.9	1.4	42.9	21.1	-11.8%
SMILES	EBV LMP1 NFkB	EWS-Fli inh	MITF TRPM1 inh	LGR2 antag	PAX8 reporter	Shn3 inh set2	DNA binder FP
CCS(=O)(=O)Nc1ccc2c(c1)C(=O)N(C)[C@@H]1CC[C@@H](CC(=O)Nc3ccccc3)O[C@@H]1CO2	x	0.7	x	-5.1	-11.4	x	x
N#C[C@@H]1N[C@H](CO)[C@@H]1c1ccc(C#Cc2ccccc2F)cc1	x	-107.8	x	-69.2	-174.0	x	x
COc1ccc2c(c1)[C@H]1[C@H](CO2)[C@H](c2ccccc2)[C@]2(C)C(=O)Nc3ccc(C)cc3C(=O)N12	-47.9	25.5	x	x	-6.3	-1.4	x
Cc1cccc(C(=O)N[C@H](C(=O)Nc2nnc(C3CC3)s2)C(C)C)c1	5.2	x	-14.8	-2.5	15.7	-5.1	x
Cc1ccc2nc(-c3ccccc3)nn2c1	64.0*	71.8*	42.5	86.3*	x	46.6	-12.2%
CO[C@H]1CN(C)C(=O)c2ccc(NC(=O)Cc3ccccc3)cc2OC[C@H](C)NC[C@@H]1C	x	x	x	8.2	x	x	x
C/C=C/c1ccc([C@H]2[C@@H](CO)N3C(=O)CN(S(=O)(=O)c4cccc(F)c4)C[C@@H]23)cc1	x	52.0*	x	-23.1	x	x	-1.6%
N#C[C@@H]1[C@H](c2ccc(C#Cc3ccc(F)cc3)cc2)[C@@H](CO)N1C(=O)Nc1ccc(F)cc1	x	75.3*	x	59.1*	102.9*	x	1.0%
Nc1ccn([C@@H]2O[C@H](CO)[C@@H](O)[C@H]2O)c(=O)n1	4.0	5.4	-10.4	2.3	-14.0	-6.1	x
CCc1ccc(C(=O)Nc2ccc(OC)c(S(=O)(=O)N3CCOCC3)c2)cc1	-4.6	3.0	15.3	4.6	28.4	13.6	x
Oc1ccc(C[C@H]2CN([C@@H](Cc3ccccc3)CN3CCC[C@@H]3CN3C(=S)NC[C@@H]3Cc3ccccc3)C(=S)N2CC2CCCCC2)cc1	x	7.6	x	9.4	13.1	-5.0	x
O=C(Oc1ccc(Cl)c2cccnc12)N1CCOCC1	-8.3	x	-0.7	x	-10.4	-1.0	x
O=C(C[C@H]1C=C[C@H](NC(=O)Nc2cc(F)ccc2F)[C@@H](CO)O1)NCCCN1CCOCC1	x	0.3	x	-2.7	-9.0	x	x
Cc1ccc(/C=C2\SC(=S)N(CCCC(=O)NNC(=O)c3ccccc3O)C2=O)cc1	54.6*	82.2*	x	1.0	63.7*	87.2*	9.1%
c1cncc(-c2ccc([C@@H]3[C@H]4CNC[C@@H]3N4CC3CCOCC3)cc2)c1	x	51.2*	x	-24.1	-9.2	x	3.0%
C[C@@H]1CN([C@@H](C)CO)S(=O)(=O)c2ccc(C#Cc3ccncc3)cc2O[C@H]1CN(C)C(=O)C1CCOCC1	x	70.0*	x	-5.9	23.9	x	1.0%
COc1ccccc1C#Cc1ccc2c(c1)O[C@@H](CN(C)Cc1cccnc1)[C@@H](C)CN([C@@H](C)CO)S2(=O)=O	x	16.7	x	20.2	23.9	x	x
CCOC(=O)Cc1ccc(NC(=O)c2ccccc2Br)cc1	3.7	51.6*	-12.8	x	-36.4	3.9	-0.9%
